Screening results deposited in PubChem BioAssay by National Center for Advancing Translational Sciences (NCATS).
In the library only some 19% were active in any assay of this set; here they are far more common.
DT40 TDP1 CPT: growth inhibition of DT40 Tdp1-/-;hTDP1 cells with camptothecin (screen for TDP1 inhibitors); chicken DT40 Tdp1-/-;hTDP1 cells + 20 nM CPT, ATP luminescence, 48 h; Potency, µM (series often up to 46.2 µM), without a hit: at the highest dose activity change, negative = growth inhibition, most hits filed as inhibitors; 420,000 compounds, 12% hits; AID 686979; note: nearly all actives have a fitted effect of over 55% in size
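Chicken DT40 Tdp1-/- cells stably complemented with human TDP1 were seeded at 400 cells/well in medium containing 20 nM camptothecin, exposed to pin-transferred compounds, and grown at 37 °C for at least 48 hr. Viability was read as ATP luminescence.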
KB-3-1 tox: KB-3-1 parental cell cytotoxicity; KB-3-1 viability, CellTiter-Glo ATP luminescence, 72 h; Potency, µM (top dose mostly 46.1 µM), actives largely listed as cytotoxic; 400,000 compounds, 1.4% hits; AID 1347075; note: nearly all actives have a fitted effect of over 60% in size
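Cytotoxicity measured as CellTiter-Glo luminescence after 72 h at 37 C. Compound titrations were pinned onto drug-naive KB-3-1 parental adenocarcinoma cells grown in DMEM with 10% FBS, and normalized data fitted to concentration-response curves.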
HT1080 IDH1KD tx: kills HT-1080 cells with IDH1 knockdown. Potency, µM (highest dose often 46.1 µM), without a hit: top-dose activity, negative = toxicity, most hits filed as cytotoxic. HT-1080 IDH1 knockdown viability, ATP luminescence, 48 h. 360,000 compounds, 2% hits;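 note: 0% = DMSO wells and -100% = cell-free medium wells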
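After a 2 h attachment period, IDH1KD HT-1080 cells took pin-transferred compound for 48 h at 37 °C; ATP-based luminescence after 10 min room-temperature reagent incubation reported viability.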
KB-V1 cytotox: kills drug-selected multidrug resistant KB-V1 cells; Potency, µM (titrated, usually from 46.1 µM), usual class: cytotoxic; KB-V1 MDR cells viability, CellTiter-Glo, 72 h; 400,000 compounds, 3.4% hits; note: nearly all actives have a fitted effect of over 60% in size
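KB-V1, DMEM (no phenol red) + 10% FBS; cpd pin-transferred, titration series; 72 h, 37 degrees C; CellTiter-Glo, luminescence. Data normalized, curve-fit.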
DT40 TDP1 no CPT: qHTS for Inhibitors of human tyrosyl-DNA phosphodiesterase 1 (TDP1): qHTS in cells in absence of CPT; Potency, µM (highest dose often 46.2 µM), for inactives: at the top dose activity change, negative = growth inhibition, hits mostly inhibitors; DT40 Tdp1-/- hTDP1 cells, no CPT, ATP luminescence, 48 h; 420,000 compounds, 15% hits; note: nearly all actives have a fitted effect of over 55% in size
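Luminescent ATP content (CellTiter-Glo) served as the growth readout. Knockout chicken DT40 cells expressing human TDP1 were exposed to compounds without camptothecin for a minimum 48 hr at 37 °C.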
HT1080-NT tox: kills 2HG-producing HT-1080-NT fibrosarcoma cells | Potency, µM (top dose mostly 46.1 µM), inactives show at the highest dose activity, negative = less viability, hits mostly cytotoxic | 360,000 compounds, 1.6% hits | AID 686970 | HT-1080-NT fibrosarcoma viability, CellTiter-Glo ATP luminescence, 48 h;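 note: NT is the 2HG producing partner of a matched IDH1 knockdown line; 0% = DMSO-treated cells and -100% = media-only wells without cells; nearly all actives have a fitted effect of over 55% in size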
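Viability by CellTiter-Glo luminescence after 48 h compound exposure at 37C of HT-1080-NT cells (750/well, RPMI, 5% FBS). % activity scaled between DMSO wells and medium-only wells, then curve-fitted and categorized by curve class.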
The depositor's hits bear a star; i = inactive; ? = inconclusive; / = no result given. Calls come from the whole dose curve; as a rule, active = well fitted curve in the direction sought with a large enough effect; inconclusive = small, poorly fitted or top-dose-only effect, or another doubt; inactive = no such curve, though single readings can be large; an effect the other way counts as inactive or inconclusive. Unless noted, % is set by controls: 0 for no effect and ±100 for the full control effect; potency is the fitted concentration of half-maximal effect.

SMILES	DT40 TDP1 CPT	KB-3-1 tox	HT1080 IDH1KD tx	KB-V1 cytotox	DT40 TDP1 no CPT	HT1080-NT tox
CCN1CCN(c2nc(Nc3cccc(OC)c3)nc(N)c2[N+](=O)[O-])CC1	13µM*	?	?	i	9.2µM*	?
O=C(NC1CCCC1)C(c1ccco1)N1CCN(c2c(Cl)cncc2Cl)CC1 (centres undefined)	?	i	-18.8%	i	?	-22.5%
CC1(C(=O)NS(=O)(=O)c2ccccc2)CCN1C(=O)COc1ccc(Cl)cc1 (centres undefined)	-6.2%	i	?	i	-2.3%	3.2%
CCCN(CCC)S(=O)(=O)c1ccc(Cl)c(OC)c1	?	i	-1.9%	i	13µM*	-6.2%
COC(=O)c1cc(=O)c2c(ccc3oc(=O)ccc32)[nH]1	-25.1%	i	1.1%	i	-5.1%	14.2%
CC1c2ccccc2N(S(=O)(=O)c2ccccc2)C1C (centres undefined)	?	i	?	i	23.1µM*	?
Clc1ccc(-c2noc3ncnc(NCCCN4CCN(c5ccccc5)CC4)c23)cc1	?	i	/	i	?	/
COc1cc(OC)c(/C=C/c2ccccn2)c(OC)c1	3.16µM*	5.17µM*	/	i	2.82µM*	/
CCSC1=C(C#N)C(c2ccc(Cl)cc2)C2=C(CCCC2=O)N1 (centres undefined)	1.46µM*	i	?	i	1.46µM*	?
O=C(CC(=O)c1ccccc1)Nc1ccccc1	14.8%	i	13.2%	i	-12.9%	1.5%
O=C([C@@H]1CCCN1C(=O)c1cccs1)N1CCN(S(=O)(=O)c2cccc(F)c2)CC1	-15.9%	i	0.0%	i	0.4%	3.7%
c1cc(-c2cc3nc(NCC4CC4)ccn3n2)ccc1OCCN1CCOCC1	23.1µM*	i	-0.4%	i	23.1µM*	2.1%
C=CCOc1c(Br)cc(CNc2ccc(NC(=O)CCC)cc2)cc1OCC	?	i	-26.3%	i	16.4µM*	-20.1%
COCCn1c(C)cc(C(=O)CSc2cc(C)c3ccccc3n2)c1C	?	i	-29.0%	2.31µM*	?	-12.4%
Cc1ccc(O)c(-c2cc(C(F)(F)C(F)F)nc(-c3ccccc3)n2)c1	-11.4%	i	1.8%	i	?	-0.1%
Cc1c(Cl)cccc1NC(=O)CSc1nc2ncc(Cl)cc2[nH]1	?	i	5.9%	i	?	3.5%
COC1=CC(=O)C=C(OC)C1=O	0.651µM*	?	?	i	0.82µM*	18.4µM*
COc1ccccc1NS(=O)(=O)c1ccc(OC)c([N+](=O)[O-])c1	0.6%	i	5.0%	i	-12.8%	0.3%
CCCS(=O)(=O)NC(=O)C1(C)CCCN(C(=O)CCc2cccs2)C1 (centres undefined)	-10.3%	i	10.4%	i	-7.7%	29.2%
C[C@@]12CCC3[C@@](CC[C@@H]4[C@](C)(C(=O)O)CCC[C@@]34C)(C[C@H]1O)C2 (some centres undefined)	-0.3%	i	0.0%	i	1.9%	1.9%
Cc1cccc(NC(=O)CCS(=O)(=O)c2cc3c(cc2Cl)NC(=O)CO3)c1	18.4µM*	i	11.9%	i	?	-4.2%
Cc1nc(SCC(=O)N2CCCCCC2)c2c(=O)n(C)c(=O)n(CC(C)C)c2n1	?	?	-10.0%	i	13µM*	?
O=C(CCC1N=C2c3ccccc3N=C(SCc3ccccc3Cl)N2C1=O)NCc1ccco1 (centres undefined)	?	i	-24.6%	?	18.4µM*	-19.8%
CCN(c1ccccc1)c1nnc(NC(=O)Nc2ccc(Br)c(C)c2)s1	3.26µM*	i	/	i	4.11µM*	/
